Bioassay records from PubChem.
A selection: hits, their analogues and other compounds. The true share with any hit is near 7.4%.
Luc counter: blocks Kinase-Glo luciferase, a counter-screen artifact | Q27757 | Kinase-Glo luciferase, ATP luminescence, 8 min | Potency, µM (series often up to 38.3 µM), inactives show at the top dose activity change, negative = inhibition, actives largely listed as inhibitors | hit rate 0.28% among 200,000; also: % is scaled to controls: 0 for no effect and ±100 for the full control effect; nearly all actives have a fitted effect of over 60% in size
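Recombinant Kinase-Glo luciferase, 10 uM ATP (linear range), luciferin; imidazole pH 7.2 / KCl / MgCl2 / Tween / BSA buffer; 8 min RT; luminescence.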
Rab9 promoter act: activators of Rab9 promoter | Huh7 Rab9 promoter-luciferase reporter, luminescence, 24 h | Potency, µM (doses to about 9.22 µM), for inactives: top-dose activation, negative = inhibition, hits mostly activators | hit rate 2.8% among 320,000 | AID 485297; also: % of control where 0% means no effect; nearly all actives have a fitted effect of over 60% in size
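Luminescence read-out: Huh7 cells stably expressing Rab9-luciferase, treated 24 h with compound at 37 °C, then lysed with luciferase reagent for 10 min at ambient before reading.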
NPC1 promoter act: activators of NPC1 promoter | Huh7 NPC1 promoter luciferase reporter, 24 h | AID 485313 | Potency, µM (highest dose often 9.22 µM), for the others: at the highest dose activation, actives largely listed as activators | hit rate 2.4% among 320,000; also: % of control where 0% means no effect; nearly all actives have a fitted effect of over 60% in size
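Luciferase expression driven by the NPC1 promoter was measured in stably transfected Huh7 cells after a 24 h compound incubation, using a luciferase reagent and a luminescence read.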
SMN2 splice up: increases expression of the SMN2 splice variant; HEK293 SMN2-luciferase splicing reporter, luminescence, 30-36 h; Potency, µM (series often up to 46.1 µM), for inactives: at the highest dose activity change, positive = activation, most hits filed as activators; hit rate 2.8% among 210,000; also: % of control where 0% means no effect; nearly all actives have a fitted effect of over 55% in size
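HEK293 cells carry an SMN2 […]–luciferase reporter in which exon 7 inclusion puts luciferase in frame. Cells were plated 10-12 h before compound addition, then incubated 30-36 h at 37C. ONE-Glo luminescence was read; sodium butyrate at 4.5 mM final served as control.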
FLuc counter: firefly luciferase modulation, counter-screen for miR-21 project; hit rate 6.9% among 360,000; P08659; purified FLuc, Km substrates, luminescence inhibition; AID 588342; Potency, µM (top dose mostly 57.5 µM), inactives show at the highest dose activity change, negative = inhibition, usual class: inhibitors;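 also: plate controls were vehicle for no effect and reference inhibitor for full effect; nearly all actives have a fitted effect of over 55% in size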
Target sequence (P08659 whole entry, looked up): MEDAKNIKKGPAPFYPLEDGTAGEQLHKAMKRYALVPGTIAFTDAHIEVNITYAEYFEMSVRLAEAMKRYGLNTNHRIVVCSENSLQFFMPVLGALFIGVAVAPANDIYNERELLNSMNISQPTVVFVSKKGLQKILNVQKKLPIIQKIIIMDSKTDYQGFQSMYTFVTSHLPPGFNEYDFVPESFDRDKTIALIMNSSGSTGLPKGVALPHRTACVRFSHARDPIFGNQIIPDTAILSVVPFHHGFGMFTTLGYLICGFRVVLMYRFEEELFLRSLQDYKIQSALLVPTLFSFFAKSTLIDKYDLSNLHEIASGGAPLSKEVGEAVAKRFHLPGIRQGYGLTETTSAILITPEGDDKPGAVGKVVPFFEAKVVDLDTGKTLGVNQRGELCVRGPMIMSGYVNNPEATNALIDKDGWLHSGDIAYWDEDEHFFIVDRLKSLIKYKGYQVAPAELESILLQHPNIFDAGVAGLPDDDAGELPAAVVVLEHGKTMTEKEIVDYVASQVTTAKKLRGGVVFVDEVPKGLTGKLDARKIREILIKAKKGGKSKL
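Biochemical qHTS of compounds, final roughly 60 µM downward over six points, against 10 nM purified firefly luciferase using Km concentrations of substrates (10 uM D-luciferin, 10 uM ATP) in Tris acetate pH 7.5 buffer; luminescence output.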
ELG1 genotox: induces genotoxicity in HEK293T cells with luciferase-tagged ELG1; HEK293T ELG1-luciferase reporter, luminescence, 16 h; Potency, µM (series often up to 46 µM), for the others: top-dose activity change, positive = activation, most hits filed as activators; AID 504466; hit rate 1.3% among 330,000; also: % of control where 0% means no effect; nearly all actives have a fitted effect of over 60% in size
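HEK293T cells expressing luciferase-tagged ELG1 were exposed to compound or DMSO vehicle for 16 hr at 37 °C and 5% CO2. Luciferase activity was then measured with ONE-Glo after 30 min at room temperature.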
The depositor's hits bear a star; ? = inconclusive; / = no result shown; [ ] = remark or other dose. Calls follow the shape of the dose curve; as a rule, active = well fitted curve in the direction sought with a large enough effect; inconclusive = small, poorly fitted or top-dose-only effect, or another doubt; inactive = no such curve, though single readings can be large; an effect the other way counts as inactive or inconclusive. Potency is read from the fitted curve at half-maximal effect.

SMILES | Luc counter | Rab9 promoter act | NPC1 promoter act | SMN2 splice up | FLuc counter | ELG1 genotox
COc1cc(C=O)ccc1OCCOCCOc1cc(C)ccc1Cl | / | -3% | -1% | / | -12% | -3%
N/C(Cn1cncn1)=N\OC(=O)c1ccc(Cl)cc1Cl | 0% | -7% | 17% | 23% | ? | 11%
CC(C)(C)c1nnc(NC(=O)c2cccs2)s1 | -20% | 2.8µM* | 2.8µM* | / | 11µM* | ?
Cc1cc(N2CCN(C)CC2)nc2ccc(NC(=O)Nc3cccc(Cl)c3)cc12 | / | / | / | / | 13µM* | /
Cc1ccc(-c2cc(C(=O)Nc3ccc4c(c3)OCCO4)c3ccccc3n2)cc1 | ? | 19% | 16% | 11µM* | 9.5µM* | 9%
CCOc1ccc(C(=O)c2cn(CC(=O)Nc3ccc4c(c3)OCCO4)c3ccc(F)cc3c2=O)cc1 | / | / | / | -4% | -5% | /
Cc1ccc2oc(-c3ccco3)cc(=O)c2c1 | -6% | 2.8µM* | ? | ? | 9.5µM* | 21µM*
N[C@@H](COP(=O)(O)O)C(=O)O | -8% | 2%[46.1 µM] | 2%[46.1 µM] | -9% | / | /
O=C(NCCOCCn1c(=O)oc2ccccc21)Nc1ccc(F)cc1F | / | / | / | -2% | -1% | /
c1ccc(-c2nc(-c3cccc4ccccc34)c(Nc3ccc4ccccc4c3)o2)cc1 | 1% | / | / | 9% | / | /
CC(=O)Nc1ccc(-c2nnc(SCC(=O)Nc3ccc4c(c3)oc3ccccc34)n2C)cc1 | -4% | ? | ? | -4% | 1.2µM* | 1%
O=c1oc2ccccc2cc1-c1cn2cc(Cc3ccccc3F)sc2n1 | / | / | / | 1% | 0.34µM* | /
COc1cccc(C(=O)Nc2sc(C(C)C)cc2C(N)=O)c1OC | / | -2% | -3% | / | 21µM* | -4%
CC(=O)Nc1sc(N/N=C/c2ccc(O)cc2)nc1-c1ccc(C)cc1 | / | 10% | 1% | / | 2.4µM* | ?
O=C(Nc1ccc(C(=O)OCc2cc(=O)n3c4c(sc3n2)CCCC4)cc1)c1ccc(F)cc1 | / | / | / | / | 2% | /
O=C1CC(C(=O)O)S/C(=N\N=C\c2ccc(Br)cc2)N1 (stereo not given) | / | 0% | -1% | / | 17µM* | 0%
COc1ccc(/C=C2\CCC/C(=C\C=N\N(C)C)C2=O)cc1 | 0% | 19% | 6% | -19% | 11µM* | 5%
S=c1[nH]ncn1/N=C/c1ccc(Br)cc1 | -1% | -1% | 0% | -13% | ? | 7%
COc1ccc(C(=O)N2CCC3(CC2)CN(c2ccccc2)C3)cc1 | -2% | / | / | -44% | / | /
Fc1ccc(C(Nc2ccccc2Cl)c2nnc(-c3ccccc3Cl)o2)cc1 (stereo not given) | / | / | / | -17% | -19% | /
O=C(CSc1nnnn1C1CCCCC1)Nc1cccc(NC(=O)c2ccco2)c1 | 0% | -9% | -1% | -1% | 17µM* | -3%
O=C(Cc1ccc(Cl)cc1)c1ccc(O)cc1 | / | 3.5µM* | 3.5µM* | / | 15µM* | ?
COc1ccc(Cn2c(CCC(=O)NCc3ccc(Cl)cc3)nc3cccnc32)cc1 | / | / | / | 12% | 0% | /
CCC(C)(C)NC(=O)C1CCN(S(=O)(=O)c2c(C)noc2/C=C/c2ccc(C)cc2)CC1 | / | / | / | / | -1% | /
Cc1cc(C)c2sc(NC(=O)c3ccc(N4C(=O)CCC4=O)cc3)nc2c1 | / | 3% | -5% | / | 2.4µM* | 12%
SMILES | Luc counter | Rab9 promoter act | NPC1 promoter act | SMN2 splice up | FLuc counter | ELG1 genotox
O=C(O)CCC(=O)NNC(=O)c1ccc([N+](=O)[O-])cc1 | / | -4% | 0% | / | -2% | 0%
COc1ccc(-c2ccc(NS(=O)(=O)c3cccc([N+](=O)[O-])c3)cc2)nn1 | / | -1% | 0% | / | 2% | -3%
Cc1ccc(NC(=O)c2cnc3ccccc3n2)cc1C | / | 0.5µM* | 0.2µM* | / | 2.4µM* | ?
COC(=O)N1CCC[C@@]2(CCN(C(=O)Nc3ccc(OC)cc3)C2)C1 | 0% | / | / | 2% | / | /
CCOC(=O)Nc1nnc(/C=C/c2ccc(OC)cc2)s1 | 2% | 0% | 8% | 7% | 13µM* | 16%
Cc1sc(-n2cccc2)c(C(C)NC(=O)Nc2ccccc2Cl)c1C (stereo not given) | / | / | / | -21% | 6% | /
Cc1ccc(C(=O)CSc2nc3ccccc3o2)cc1 | -3% | ? | 22% | -29% | 13µM* | 20%
CCOC(=O)C1CCCN(CCC(=O)Nc2ccc(OC)cc2OC)C1 (stereo not given) | / | / | / | -4% | 2% | /
Cc1c(-c2cccc(NC(=O)Nc3ccccc3)c2)nc2ncccn12 | / | / | / | / | 19µM* | /
CCOC(=O)c1[nH]c(C)c(C(=O)NCc2ccccc2Cl)c1C | / | / | / | / | 3% | /
Cc1cc(C)c2nc(N3CCN(C(=O)c4cccs4)CC3)sc2c1 | / | 2% | -1% | / | ? | 26%
Cc1cccc(N2C(=O)CS(=O)(=O)C23C(=O)N(Cc2c(F)cccc2Cl)c2ccccc23)c1 (stereo not given) | / | / | / | / | 5% | /
COc1ccc(CNc2ncnc3ccc(-c4ccccc4CN(C)C)cc23)c(OC)c1 | -3% | / | / | -9% | / | /
CC(=O)N1CCC2(CCCN(c3ccccc3)C2)CC1 | -1% | / | / | -3% | / | /
O=C(Cn1c(=O)c2cccn2c2ccc(F)cc21)N1CCN(c2ccccc2)CC1 | / | / | / | / | -3% | /
Cc1ccc(C(CC(=O)Nc2cc(C)cc(C)c2)N2Cc3ccccc3C2=O)cc1 (stereo not given) | / | / | / | / | -10% | /
COC(=O)c1cc2sc(C)cc2n1Cc1ccc(Br)cc1F | / | / | / | -6% | -1% | /
CC(=O)n1cc(/C=C2/N=C(c3ccccc3)OC2=O)c2ccccc21 | 3% | -1% | -2% | -2% | 5.4µM* | 1%
C/C(=N\NC(=O)c1c[nH]c2ccccc12)c1ccco1 | -27% | 4µM* | 5.6µM* | 14µM* | 12µM* | 7.9µM*
O=C(COC(=O)c1ccccc1NC(=O)C1CC1)c1ccc2c(c1)OCCO2 | 2% | ? | 22% | 1% | 1.7µM* | -1%
